Screening data deposited in PubChem BioAssay by several laboratories.
This is a sample that favours compounds with a hit; in the whole collection about 4.7% have one here.
PABP polyA inh = blocks human PABP binding to poly(A) RNA. P11940. fluorescence polarization. inhibition, % at 35 µM. 1% of 290,000 active;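 further: calls also rest on retests at 20 µM and on dose response follow-up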
eIF4H inh = inhibitors of RNA binding by human eIF4H. eIF4H fluorescence polarization binding assay. inhibition, % at 35 µM. 0.94% of 290,000 active. AID 2012;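 further: calls also rest on retests at 20 µM and on dose response follow-up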
SUMO HTRF inh = SUMOylation inhibition. inhibition, % at 35 µM. HTRF SUMOylation assay, SAE1/SAE2 + UBC9, in vitro. AID 2006. P63279. 0.36% of 290,000 active; in the data active means inhibition above about 50%, passing the limit was not always enough
Target sequence (P63279 whole entry, looked up): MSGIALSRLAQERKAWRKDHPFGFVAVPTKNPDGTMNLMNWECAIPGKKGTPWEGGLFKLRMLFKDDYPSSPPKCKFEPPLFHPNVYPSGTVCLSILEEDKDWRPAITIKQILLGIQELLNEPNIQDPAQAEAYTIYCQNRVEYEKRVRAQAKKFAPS
Efflux pump inh = antifungal efflux pump inhibition, Nile Red retention. S. cerevisiae Candida pump triplex. inhibition, % at 10 µM. 0.44% of 330,000 active;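 active means plate passing quality check with inhibition over a set limit, or well fluorescence over plate mean plus 4 SD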;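 further: Nile Red retained in pooled yeast measured as flow cytometry median fluorescence; higher means more Nile Red kept so more efflux inhibition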
MLLE-PAM2 inh = inhibitors of microRNA-mediated deadenylation, human PABP1 MLLE binding; P11940; GST-MLLE / FITC-PAM2 fluorescence polarization; inhibition, % at 20 µM; 0.36% of 360,000 active; in the data active means inhibition above about 35%, passing the limit was not always enough
ALR inh = human ALR oxidase inhibition via reduced H2O2; P55789; purified ALR, DTT oxidation, H2O2 HRP-luminol luminescence; inhibition, % (test concentration not listed); 3.8% of 290,000 active; AID 485317;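 active means mean replicate inhibition above about 79%, with every replicate also reaching it, limit read from the data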
Target sequence (P55789 whole entry, looked up): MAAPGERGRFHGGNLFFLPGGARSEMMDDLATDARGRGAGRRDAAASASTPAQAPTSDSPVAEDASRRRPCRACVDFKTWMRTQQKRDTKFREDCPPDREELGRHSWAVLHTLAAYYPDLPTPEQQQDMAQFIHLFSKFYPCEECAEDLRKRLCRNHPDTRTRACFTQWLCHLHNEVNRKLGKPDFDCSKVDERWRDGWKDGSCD
Of the large screens only hits and unclear results are named; the others gave an inactive call. Unless noted, how the calls were made is not given here.

Cc1ccc(S(=O)(=O)c2ccc([N+](=O)[O-])cn2)cc1	ALR inh 88.5
COc1ccc(Br)cc1CSC(=N)N	ALR inh 98.6
FC(F)(F)c1ccc(-c2cccc3c2C2CC3CCN2C(=S)NCCc2ccccc2)cc1 (configuration not stated)	none (no result: PABP polyA inh, eIF4H inh, SUMO HTRF inh, Efflux pump inh, ALR inh)
CCC(NC(=O)Nc1ccc(O)cc1)(C(F)(F)F)C(F)(F)F	ALR inh 99
Cc1ccc(O)c(N=Cc2cc(Cc3ccccc3)cc([N+](=O)[O-])c2O)c1	none (no result: Efflux pump inh, ALR inh)
CCOC(=O)Cn1cnc2c(cnn2-c2ccccc2)c1=O	none (no result: ALR inh)
COc1ccc(CNC(=O)CN(Cc2ccc(C)cc2)C(=O)c2csnn2)cc1	MLLE-PAM2 inh 44
O=C(NCCc1ccc(O)cc1)c1[nH]c(C(F)(F)F)nc1-c1ccccc1	none (no result: PABP polyA inh, eIF4H inh, SUMO HTRF inh, Efflux pump inh, ALR inh)
CC(=O)N1CCN(C2=Nc3cccc4cccc2c34)CC1	none
COc1ccc(N2C(=O)/C(=C\c3ccco3)N=C2SCC(=O)NC(C)C)cc1Cl	none
CN1CCN(C2=C(Cl)C(=O)N(CCc3ccccc3)C2=O)CC1	eIF4H inh inconclusive, MLLE-PAM2 inh 50.8
CCC1(CC)N=C(c2ccccc2)C(=S)N1	none (no result: ALR inh)
O=C(Nc1ccc(C(=O)N2CCCC2)cc1)c1cc(F)c(F)cc1Cl	none (no result: PABP polyA inh, eIF4H inh, SUMO HTRF inh, Efflux pump inh, ALR inh)
Cc1nc(SCc2cccnc2)[nH]c(=O)c1C	ALR inh 98.6
COc1cccc(C2C3=C(CCCC3=O)Nc3[nH]n(-c4ccccc4)c(=O)c32)c1 (configuration not stated)	ALR inh 78.4
Oc1c(C(c2ccco2)N2CCOCC2)sc2ncnn12 (configuration not stated)	PABP polyA inh 123.7
CCCNC(=S)NC1CCCC1	none
Cc1ccc(OC(=S)Nc2ccc(O)cc2)cc1	ALR inh 99
CC(=O)Nc1ccc(NC(=O)CSc2nc(N)c(NC(=O)c3ccco3)c(=O)[nH]2)cc1	ALR inh 99.0
COc1ccc(N/N=C(\C#N)C(=N)N2CCCCC2)cc1	ALR inh 99.1
CCOC(=O)/C(C)=N/Nc1nc(-c2ccc(NC(C)=O)cc2)cs1	ALR inh 99
COCCn1c(SCc2cnc(-c3ccccc3)s2)nnc1-c1ccncc1	ALR inh 98.6
COC(C(=O)N/N=C(\C)c1ccc(O)cc1)c1ccccc1 (configuration not stated)	ALR inh 98.3
Cc1ccc(N2CC(=O)N(NC(=O)CN3CCN(c4ccccc4)CC3)CC2=O)cc1	ALR inh 84.9
O=[N+]([O-])C(/C=C(\Cl)[N+](=O)[O-])=C1N(Cc2ccc(Cl)nc2)CCN1Cc1ccc(Cl)nc1	PABP polyA inh 36.1, eIF4H inh inconclusive
Cc1cccc(CN2CCC(Oc3ccc(C(=O)N4CCCCC4)cc3)CC2)c1	none
O=C(Nc1ccc(Br)cc1)c1ccc(N2C(=O)C3CCCCC3C2=O)cc1 (configuration not stated)	none
CC1(C(=O)Nc2ccc3[nH]ncc3c2)CCN1C(=O)CCc1ccccc1 (configuration not stated)	none (no result: PABP polyA inh, eIF4H inh, SUMO HTRF inh, Efflux pump inh, ALR inh)
CCCNC(=O)CS(=O)(=O)Cc1nc(-c2ccccc2C)oc1C	none
CCN(CC)c1ccc(/C=N\N2CCN(Cc3ccc(C)cc3)CC2)cc1	ALR inh 98
Nc1cc(Cl)ccc1CN1C(=O)c2ccccc2C1=O	none (no result: PABP polyA inh, eIF4H inh, SUMO HTRF inh, Efflux pump inh, ALR inh)
CCn1cc(SCC(N)=O)c2ccccc21	ALR inh 96
CNc1nc(-c2ccccc2)nnc1C(F)(F)F	none
O=C(N/N=C/c1cccc([N+](=O)[O-])c1)c1cc(-c2ccccc2)nc2ccccc12	none
Cc1cc(C)nc(N/N=C/C2=C(N3CCOCC3)C(=C\c3ccc(Cl)cc3)/CC2)n1	ALR inh 97.7
COc1cccc(N/C=C/C(=O)c2ccc(Cl)cc2)c1	none
CC1CCN(C(=O)CSc2nncn2-c2ccccn2)CC1	MLLE-PAM2 inh 39
O=P1(NC2CCCC2)OCC2(CO1)COP(=O)(NC1CCCC1)OC2 (configuration not stated)	none (no result: PABP polyA inh, eIF4H inh, SUMO HTRF inh, Efflux pump inh, ALR inh)
CC(OC(=O)C1CCN(S(=O)(=O)c2ccc(C(C)(C)C)cc2)CC1)C(=O)N(C)C1CCCCC1 (configuration not stated)	none (no result: PABP polyA inh, eIF4H inh, SUMO HTRF inh, Efflux pump inh, ALR inh)
CCCCC(=O)NC(=S)Nc1cccc(C(=O)O)c1	none
Cc1ccc(C)c(N2N=C(C(=O)N(CC(C)C)c3c(N)n(Cc4ccccc4)c(=O)[nH]c3=O)CCC2=O)c1	none
C=CCNC(=O)c1onc(CSc2cc(C)ccc2C)c1C(=O)O	ALR inh 86
CCCCCC(=O)Nc1ccc(-c2csc(C)n2)cc1	none
COc1ccc(C(=O)Nc2nc(-c3ccccn3)cs2)cc1S(=O)(=O)N1CCOCC1	none (no result: PABP polyA inh, eIF4H inh, SUMO HTRF inh)
COc1ccc(NC(=O)/C=C/c2c(Cl)nc3ccccn23)cc1	PABP polyA inh 76, eIF4H inh 1.5
C/C(=N\Nc1ccc(Cl)c(C(=O)O)c1)c1cccc([N+](=O)[O-])c1	ALR inh 98
CC(/C=C1\SC(=S)N(NC(=O)c2ccc(C)cc2)C1=O)=C\c1ccccc1	none
C/C(=N\NC(=O)c1cccc(Br)c1)c1ccccn1	none
Oc1c(C2=NCCNC(C(F)(F)F)=C2)ccc2ccccc12	none (no result: Efflux pump inh, ALR inh)
CCCCn1c(-c2csc3c2CCCC3)n[nH]c1=S	none (no result: MLLE-PAM2 inh)
N#CC1=C(N)OC2=C(CN(Cc3ccccc3)C/C2=C\c2cccnc2)C1c1cccnc1 (configuration not stated)	none
O=C(CN1CCCC1)Nc1ccc2c(c1)CCC2	none
O=C(NNCc1ccc(O)cc1)c1ccccc1Cl	ALR inh 99
COc1ccccc1CNC(=O)COC(=O)CCN1C(=O)C2CC=CCC2C1=O (configuration not stated)	none (no result: PABP polyA inh, eIF4H inh, SUMO HTRF inh, Efflux pump inh, ALR inh)
CC(=O)N/C(=N\c1nc(C)cc(C)n1)Nc1ccc2ccccc2c1	none
O=C(CSc1ccc(-c2ccco2)nn1)N1CCCCC1	PABP polyA inh 2.1
O=C(NCc1ccccn1)/C(=C/c1ccco1)NC(=O)c1ccccc1	PABP polyA inh 0.3, eIF4H inh 82
COc1ccccc1NC(=O)Nc1ccnn1Cc1cccs1	SUMO HTRF inh 77.6
CCN(CC)CCCN(C(=O)c1cccc(C)c1)c1nc(-c2ccc(OC)cc2)cs1	ALR inh 96
N#Cc1c(-c2ccccc2)nc(SCC(=O)Nc2ccccc2F)[nH]c1=O	ALR inh 99
[O-]/[N+](=C\C=C\c1ccccc1)c1ccccc1	PABP polyA inh 52, eIF4H inh 1.1
CCn1cc(SCC(=O)Nc2cc(C)on2)c2ccccc21	ALR inh 95
O=C(NC1CCCC1)c1ccc2c(c1)N(Cc1ccc(F)cc1)CCS2	none
O=C(NCc1ccccc1)/C(=C/c1ccco1)NC(=O)c1ccco1	ALR inh 93
NNC(=O)c1ccc(O)cc1O	ALR inh 99
COc1ccc(CNC(=O)C(C)Sc2nc3ccccc3c(=O)n2CC2CCCO2)cc1 (configuration not stated)	none (no result: PABP polyA inh, eIF4H inh, SUMO HTRF inh)
O=[N+]([O-])c1ccc(C=CC=Cc2ccccc2)cc1	none (no result: PABP polyA inh, eIF4H inh, SUMO HTRF inh, Efflux pump inh, ALR inh)
